Compound activity from PubChem BioAssay.
Epigenetic derep = epigenetic control regulation, reporter derepression; murine LDR cells, GFP reporter derepression, 30 h; Potency, µM (top dose mostly 53.9 µM), for the others: at the top dose GFP activation, most hits filed as activators; 280,000 compounds, 0.2% hits; also: % of control where 0% means no effect; nearly all actives have a fitted effect of over 60% in size
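Readout is the number of GFP-expressing murine LDR cells, counted by cytometry following washing. Cells were treated with compound for 30 h at 37 C; the stably integrated CMV-GFP locus is normally silent.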
HTT cytoprotect = Huntington cell model cytoprotection by ATP luminescence | Potency, µM (series often up to 56.4 µM), for inactives: cytoprotection (ATP increase), usual class: activators | 230,000 compounds, 0.14% hits | PC12 HTT-Q103 induced, cytoprotection, ATP luminescence, 40 h; also: % of control where 0% means no effect; nearly all actives have a fitted effect of over 45% in size
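Compounds added alongside 100 nM tebufenozide, which induces toxic Q103 huntingtin exon 1-GFP in stable PC12 cells; surviving cells quantified by luminescent ATP measurement. Medium: phenol red-free DMEM, 5% equine and 5% calf serum.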
HttQ103 aggreg = inhibitors of mutant huntingtin aggregate formation in PC12 cells. PC12 HttQ103-GFP aggregates, Acumen cytometry, 40 h. Potency, µM (top dose mostly 46.1 µM), inactives show at the top dose activity change, negative = inhibition, actives largely listed as inhibitors. 220,000 compounds, 1.1% hits. AID 1688; also: % is scaled to controls: 0 for no effect and ±100 for the full control effect; nearly all actives have a fitted effect of over 60% in size
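Compounds (qHTS titration) were added to PC12 cells expressing an ecdysone-driven HTT exon 1 Q103–GFP fusion after induction with 100 nM tebufenozide. Aggregate formation was measured as GFP objects in cell lysates.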
LMNA splice mod = changes lamin A minigene splicing in HeLa cells; HeLa LMNA splicing GFP/RFP minigene ratio, 48 h; 200,000 compounds, 0.01% hits; AID 1487; Potency, µM (doses to about 46.1 µM), inactives show at the top dose ratio change, negative = inhibition, usual class: inhibitors; active = well fitted inhibition curve with a large enough effect in the signal ratio, with a control signal flat, not every such curve was filed as active; inconclusive = small, poorly fitted or top-dose-only effect, or effect the other way, or a change in a side signal; the % refers to the signal ratio; also: % is scaled to controls: 0 for no effect and ±100 for the full control effect
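Read-out is the ratio of GFP to DsRed2 object intensity, acquired by 488 nm laser-scanning cytometry on HeLa lamin A-EGFP minigene reporter cells. Compound incubation 48 hrs at 37 °C in Opti-MEM with 2% FBS; DMSO 0.5% final.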
NPSR antagonist = blocks cAMP signaling of the human neuropeptide S receptor; Q6W5P4; CHO-NPSR cells, cAMP TR-FRET, antagonist mode; 220,000 compounds, 1% hits; Potency, µM (highest dose often 38.3 µM), without a hit: at the highest dose activity change, negative = inhibition, usual class: inhibitors; also: % is scaled to controls: 0 for no effect and ±100 for the full control effect; nearly all actives have a fitted effect of over 50% in size
Target sequence (Q6W5P4 whole entry, looked up): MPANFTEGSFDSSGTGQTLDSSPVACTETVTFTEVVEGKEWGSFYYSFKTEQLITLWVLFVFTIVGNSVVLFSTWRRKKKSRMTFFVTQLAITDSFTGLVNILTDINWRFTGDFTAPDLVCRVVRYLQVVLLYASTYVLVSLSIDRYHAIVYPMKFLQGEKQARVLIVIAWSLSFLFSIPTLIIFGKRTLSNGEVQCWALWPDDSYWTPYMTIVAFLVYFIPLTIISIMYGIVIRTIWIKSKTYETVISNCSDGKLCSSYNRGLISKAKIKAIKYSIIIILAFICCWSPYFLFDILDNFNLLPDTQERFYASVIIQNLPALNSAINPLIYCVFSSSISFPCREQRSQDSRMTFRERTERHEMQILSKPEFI
* marks the source's active call; other numbers are inactive results; ? = inconclusive; . = not tested or not shown; ! = not active in a repeat; [ ] = dose if it differs, or a comment. Rows were chosen to be rich in hits. Some 1.5% of all compounds tested hit in one or more screens of this group. Unless noted, calls follow the shape of the dose curve; as a rule, active = well fitted curve in the direction sought with a large enough effect; inconclusive = small, poorly fitted or top-dose-only effect, or another doubt; inactive = no such curve, though single readings can be large; an effect the other way counts as inactive or inconclusive. Potency is read from the fitted curve at half-maximal effect.

SMILES	Epigenetic derep	HTT cytoprotect	HttQ103 aggreg	LMNA splice mod	NPSR antagonist
Cc1nc(C(F)(F)F)c(C(=O)N/N=C(\N)c2ccccn2)s1	5%	-164%	22µM*	.	6%
C=CC[n+]1ccc2ccccc2c1C	0%	?	-31%	.	10%
COc1ccc(CNc2nc3c(-c4cccc(C)c4)nnn3c3ccccc23)cc1	2%	.	.	.	.
COc1ccc(N2C(=O)CC3(CCCC3)CC2=O)cc1	0%	3.2µM*	15%	-10%	13%
Cc1sc(-c2cc3ccccc3oc2=O)nc1-c1ccc(Cl)cc1	0%	.	.	?	.
CCN1/C(=C/c2sc(-c3ccccc3C)c[n+]2C)Sc2ccccc21	2%	-130%	2.2µM*	.	-16%
CCOC(=O)N1CCN(S(=O)(=O)c2ccc(C(=O)Nc3nnc(C)o3)cc2)CC1	3%	3.5µM*	?	0%	2%
Fc1ccc2[nH]c3c(N4CCN(C5CCCCC5)CC4)ncnc3c2c1	-10%	-12%	-21%	?	?
N#CC(C#N)=C1NC2(CCCCC2)Cc2ccccc21	1%	11%[10 µM]	-1%[9.22 µM]	.	-15%
CCC(/C=C1\Sc2ccc(OC)cc2N1CCO)=C\c1sc2ccc(OC)cc2[n+]1CCO	-3%	12%[10 µM]	?	?	10µM*
CCCCN(CCCC)S(=O)(=O)c1ccc(C(=O)Nc2nnc(COC)o2)cc1	0%	-81%	11µM*	?	-2%[46.1 µM]
CCN(CC)c1ncnc2ccc(Br)cc12	-2%	15%	13µM*	10%	9%[46.1 µM]
COCC1=C2c3ccccc3[C@H](C[N+](=O)[O-])C(C(=O)OC)(C(=O)OC)CC2C2C(=O)N(c3ccccc3)C(=O)C2C1 (some centres not stated)	0%	-5%	.	.	.
Cc1cc(Cl)ccc1OCC(=O)Nc1c(Cl)ccc2nsnc12	8%	.	.	.	.
CN(Cc1ccc(Cl)cc1)C(=O)CCl	2%	-41%	?	.	0%
Cc1ccc(C(=O)NNC(=O)CCCN2C(=O)/C(=C/c3ccccc3Cl)SC2=S)cc1	1%	.	35µM*	-24%	19%
CCOC(=O)NC(NC(=S)Nc1ccc(OCC)cc1)C(Cl)(Cl)Cl (configuration not stated)	-2%	.	13%	?	7%
Cc1ccc(C(NC(=O)C(C)C)c2cc([N+](=O)[O-])c3cccnc3c2O)cc1 (configuration not stated)	0%	-33%[10 µM]	20µM*	?	0%
CS(=O)(=O)N1CCN(c2ccccc2NC(=O)c2ccc(-c3ccc(Cl)cc3Cl)o2)CC1	?	3%[10 µM]	11%	20%	3.2µM*
S=C(Nc1cccc(Cl)c1)N(CCCN1CCCC1)Cc1cccn1Cc1ccc(Cl)cc1	0%	-162%	?	.	10µM*
C1CCC(c2nn3c(-c4n[nH]c5c4CCC5)nnc3s2)CC1	4%	-23%	-14%	-8%	-11%[46.1 µM]
O=C1/C(=C/c2ccc(N3CCCC3)cc2)NC(=S)N1C1CC1	18µM*	-16%	-19%	?	?
COc1ccc(N(C(C)C(=O)N/N=C/c2cc(Br)c(C)o2)S(C)(=O)=O)cc1 (configuration not stated)	2%	0.89µM*	?	-3%[46 µM]	0%
Cn1c(=O)c2c(ncn2CCO)n(C)c1=O	2%	2.5µM*!	4%	?	23%
O=Nc1c(-c2c(O)[nH]c3ccccc23)[nH]c2ccccc12	0%	1.3µM*!	.	?	5%[46.1 µM]
Cn1nc(C(=O)Nc2cc(F)ccc2F)c2c1-c1ccccc1SC2	-3%	.	.	.	.
O=C1/C(=C/C=C/c2ccccc2)Oc2c1ccc(O)c2CN1CCN(CCO)CC1	0%	21%[10 µM]	-1%[9.22 µM]	.	-53%
